# Source: PMC12136788
# In all, about 24,000 sequences were measured (“enrichment r”: median about 0.99, highest 2% from about 3.7 on). The list is a sample of the results.
# T1: UNK ZnF1-3 (human, UniProt Q9C0B0 31-174)
# T1 sequence: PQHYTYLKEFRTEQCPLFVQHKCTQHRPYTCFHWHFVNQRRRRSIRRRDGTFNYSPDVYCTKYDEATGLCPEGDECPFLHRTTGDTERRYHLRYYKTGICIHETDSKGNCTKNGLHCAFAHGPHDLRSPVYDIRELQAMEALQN
# B1: 46683936_46684056_841_CDS_ENSMUSG00000033319_ENSMUST00000036226|mouse|control|control (ssRNA)
# RNA: GGGAGUUCUACAGUCCGACGAUCUCGAAGAGGAGUUGAGUUGGUUAAAGUCGUGUUGUUGACAGAUGCUCCGUGAUUUAACAAAGACUGGACAACCUUCAGAUGUCCUGCUGCAGAAGCGGCCCAUAAAGGGGGGGCCCCCUCCAACAGAGGAUUGAGCAUCA
# B2: chr22:36164377:36164378:-_ENSG00000100320_ENST00000405409|hu_mus|FALSE|FALSE (ssRNA)
# RNA: GGGAGUUCUACAGUCCGACGAUCACGGCCCUCUACCACGGUGCCGUGCAAUUUCUCCCUGGCCCUGUCUGCAUCAGCACUAUUCUCGAAAGUUACGAACCCGAAUCCCUUGGAGCCGCGCUCAUUAAAGAUUAUUUCCACAUCCAACAGAGGAUUGAGCAUCA
# B3: chr17:3572670:3572671:+_ENSG00000127774_ENST00000248378|hu_hu|FALSE|FALSE (ssRNA)
# RNA: GGGAGUUCUACAGUCCGACGAUCGUAGGUGAAGAGGCCCCCGAUGAGGCCUCCUGUAAAGAGAGGUCUCCGUGAUUUGAAAUAUUUGUUCCACCUCCUUCCCGCCUUGAGAAUGAGGAGCAGGGAGAGCAGGACGGAGGCGAGCAACAGAGGAUUGAGCAUCA
# B4: chr2:47387770:47387771:-_ENSG00000143933_ENST00000272298|hu_mus|hu_hu_hu_mus_True|1_38 (ssRNA)
# RNA: GGGAGUUCUACAGUCCGACGAUCAAGGUUUAAGGACAAUGACAGUAAGAUAAGGGAAGAAAACAUGGAGGAAUGAAGUCCUAAUUACUAUACAUGCAUAUUUUUUUACAGUAGGGGGGGGGAACCUUUUACAGAUAUUACAAACAACAGAGGAUUGAGCAUCA
# B5: chr9:35286173:35286174:+_ENSMUSG00000038119_ENSMUST00000042842|mus_mus|FALSE|FALSE (ssRNA)
# RNA: GGGAGUUCUACAGUCCGACGAUCAGUAUUAUUGUUACUUGAUGGAACAUACGUCCAUUUCAGCAUGAUCUGAGUGUCGCUAACAGCCUCUGUGUAUGCGAUGUGAGGUCCAGUUAUUGGGCGAUUGGAAAAACGAUUUGGGAACAACAGAGGAUUGAGCAUCA
# B6: chrX:98862621:98862622:+_ENSMUSG00000034160_ENSMUST00000044475|mus_hu|mus_mus_mus_hu_False|58_88 (ssRNA)
# RNA: GGGAGUUCUACAGUCCGACGAUCCUGCAUCUCCUUUAGAGUGUUUCCCAUAUUGGAGUAGGCAUCAGCAAAGGUAGGACUAAUUCGAAUAGCCUCCUUAUAAUGCAUCAGAGCUUCCUGCAGUUUUCCCUGCUGCUGCAGUACCAACAGAGGAUUGAGCAUCA
# B7: chr2:32089778:32089779:+_ENSMUSG00000039262_ENSMUST00000036691|mus_hu|FALSE|FALSE (ssRNA)
# RNA: GGGAGUUCUACAGUCCGACGAUCUAAACAAGCUGCACAUUACACCUCUAGCCAUCGUCUGCCCUUUCAAAUAUCUGGUCUACAUGGAAAGACAAAGAGGAAAGGCCAAAACAUAAACAAAAGGAAACAAAAACAAAACACAACCAACAGAGGAUUGAGCAUCA
# B8: chr5:28742860:28742861:+_ENSMUSG00000048271_ENSMUST00000114884|mus_mus|FALSE|FALSE (ssRNA)
# RNA: GGGAGUUCUACAGUCCGACGAUCAGAAUCUCUUGAAAAAGAAAAGGUGAGAUUUCCUCCUCAAGAAGAGUAUCAAUAUAAUAAGGAUUUAACAAAUGUGGCCAAGCCAAGGGCAGCAUAAGGUUAUGUUCAGGUAAGCAGCUGCAACAGAGGAUUGAGCAUCA
# B9: chr3:49066234:49066235:-_ENSG00000178035_ENST00000326739|hu_hu|FALSE|FALSE (ssRNA)
# RNA: GGGAGUUCUACAGUCCGACGAUCAGAAGUCAGGUCCACCUGGUCUGCAGUGAAGUCGAUGUACCCAGGGAGAAUGAGAAAGUCAUUGUAGGUGAGGCCGUCUCCGCAGUUGAAGAGCUGCUGUGCUGUGAGUCCGUCGUCUGGCAACAGAGGAUUGAGCAUCA
# B10: chr8:87366250:87366251:-_ENSMUSG00000003814_ENSMUST00000003912|mus_mus|FALSE|FALSE (ssRNA)
# RNA: GGGAGUUCUACAGUCCGACGAUCGAGCAGAUGAAAUCUCAAGCCUAGGGCUUCUCCUCUACACCCCUGUUCCUAGAGUUGGAGGGUAGUGACCAAAAGAUGGAGAAAGGGAGGGACAGAAGGAAAAGAUGUUGAUUCAAAAAUCAACAGAGGAUUGAGCAUCA
# B11: chr7:75932113:75932114:+_ENSG00000106211_ENST00000248553|hu_hu|hu_hu_hu_mus_False|28_98 (ssRNA)
# RNA: GGGAGUUCUACAGUCCGACGAUCCUGCGACCACUCAUCCGGCAGCCGGGGCACCCCGAAAGCUUGAUCGAAGAGGCGGCUGUGUGCAGGGUACCAGUCCCGGAAUGCCCAGCUGGGCGGGCUCCGCAGCAGCGAGAAGGGCACCAACAGAGGAUUGAGCAUCA
# B12: chr4:88367131:88367132:-_ENSMUSG00000070923_ENSMUST00000094993|mus_hu|motif|central (ssRNA)
# RNA: GGGAGUUCUACAGUCCGACGAUCUUGGUAAUUGCUAGCUUCCAAAAGCAAAUUCACGCAGGUAUUGUCUGUUCUCAUGAAAUCGGCUGUCUGCACGUAAUUGAUGAGAUCCUGUGGUGUCAUCAGUGGAAAUCGAAUAUUCUUCAACAGAGGAUUGAGCAUCA
# B13: chr8:104447970:104447971:+_ENSG00000164934_ENST00000297579|hu_hu|hu_hu_hu_mus_False|48_108 (ssRNA)
# RNA: GGGAGUUCUACAGUCCGACGAUCAUAUACCUCCCUGCUUCGGCUCUUGUCCACAGGAAAGAUUCUAAUAGACUUAUCAAAGCUGGCAGACACAAACUCCUUCCCAGUGGGAGAGUAGUCCACAUCAAGUACUGCAGACACGUGCAACAGAGGAUUGAGCAUCA
# B14: 31532532_31534450_220_CDS_ENSG00000082213_ENST00000325366|human|control|control (ssRNA)
# RNA: GGGAGUUCUACAGUCCGACGAUCGAAAUGUAAAAAACUUACAUUACUGGCAGGAAGAUGCUUUGAGCCUAUGGCCCGGUAUAUAAAGGGUAGAACCUCCUGAUGAUCCUCCACCACCCACACUGGGAGCUUGGGGUAACGCCGCAACAGAGGAUUGAGCAUCA
# Target: T1, UNK ZnF1-3
# Experiment: nsRBNS (natural sequence RNA bind-n-seq); RBNS binding buffer (assumed for nsRBNS): 25 mM Tris pH 7.5, 150 mM KCl, 3 mM MgCl2, 0.01% Triton X-100, 500 ug/ml BSA, 20 U/ml SUPERase-In, 4 C; UNK is unkempt and MSI1 is Musashi-1; names of the RNAs are library labels; protein concentration not given here; high values mean tight binding
row,Binder,binding signal
1,B1,1.3 enrichment R
2,B2,1.19 enrichment R
3,B3,1.1 enrichment R
4,B4,2.41 enrichment R
5,B5,0.899 enrichment R
6,B6,0.89 enrichment R
7,B7,2.59 enrichment R
8,B8,1.72 enrichment R
9,B9,1.62 enrichment R
10,B10,1.61 enrichment R
11,B11,0.901 enrichment R
12,B12,0.896 enrichment R
13,B13,1 enrichment R
14,B14,0.807 enrichment R
